# Results filed as inconclusive are left out. The source holds several records for some structures; these can differ, active in one and inactive in another. Calls of active or inactive are those of the source. Rule for the calls, unless noted: active = hit-call score of the fitted dose curve at least 0.9, where 1 is the maximum; inactive = score below 0.9.
# Tests used:
# [1] = biological target: human Phosphoinositide 3-kinase alpha (PI3Ka), PIK3CA (gene 5290) (UniProt P42336); test: NVS_ENZ_hPI3Ka: NovaScreen (NVS) Enzymatic Assay for human Phosphoinositide 3-kinase alpha (PI3Ka) (AID 2283196; active = hit-call score of the fitted dose curve at least 0.9, where 1 is the maximum)
# Chain of human Phosphoinositide 3-kinase alpha (PI3Ka), PIK3CA (gene 5290) (P42336 whole entry, looked up): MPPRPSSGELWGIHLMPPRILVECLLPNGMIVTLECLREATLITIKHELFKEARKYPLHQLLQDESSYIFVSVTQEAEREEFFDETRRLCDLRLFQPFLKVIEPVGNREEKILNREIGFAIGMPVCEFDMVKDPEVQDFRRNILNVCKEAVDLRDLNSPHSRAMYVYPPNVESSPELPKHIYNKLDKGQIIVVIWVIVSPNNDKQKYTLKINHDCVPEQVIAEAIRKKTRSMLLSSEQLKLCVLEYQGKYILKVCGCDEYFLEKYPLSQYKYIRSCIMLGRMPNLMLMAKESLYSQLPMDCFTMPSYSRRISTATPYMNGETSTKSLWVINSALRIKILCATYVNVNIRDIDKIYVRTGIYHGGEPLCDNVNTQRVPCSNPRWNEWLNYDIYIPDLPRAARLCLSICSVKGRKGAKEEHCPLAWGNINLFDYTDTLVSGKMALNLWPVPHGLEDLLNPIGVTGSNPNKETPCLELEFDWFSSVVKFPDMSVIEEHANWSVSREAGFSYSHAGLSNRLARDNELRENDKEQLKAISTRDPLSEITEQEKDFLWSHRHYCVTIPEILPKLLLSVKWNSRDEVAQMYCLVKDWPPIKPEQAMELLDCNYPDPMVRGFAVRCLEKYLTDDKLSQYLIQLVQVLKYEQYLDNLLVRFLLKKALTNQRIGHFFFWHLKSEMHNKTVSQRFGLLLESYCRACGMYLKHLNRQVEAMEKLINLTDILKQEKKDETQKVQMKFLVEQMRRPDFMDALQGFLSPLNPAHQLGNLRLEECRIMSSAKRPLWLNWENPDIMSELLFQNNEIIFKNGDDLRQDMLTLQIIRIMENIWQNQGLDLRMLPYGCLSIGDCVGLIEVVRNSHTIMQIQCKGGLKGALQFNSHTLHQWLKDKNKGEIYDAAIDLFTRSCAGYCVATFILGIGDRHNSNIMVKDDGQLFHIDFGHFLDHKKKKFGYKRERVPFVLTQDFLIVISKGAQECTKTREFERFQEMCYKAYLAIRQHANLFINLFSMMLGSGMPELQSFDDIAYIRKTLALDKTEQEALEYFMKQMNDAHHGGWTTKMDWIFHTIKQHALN
# In short: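 Duplicate single-point screen (25 uM), then singleton dose-response (max 50 uM) for compounds meeting the threshold. Cell-free kinase reaction, 1 h; fluorescent mobility-shift readout.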
# [2] = CCTE_Deisenroth_5AR_NBTE_donor: CCTE's 5alpha-reductase NanoBRET Target Engagement Assay […], Deisenroth Lab (AID 2284319); conditions: actives raise or lower the signal
# In short: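 In this secondary endpoint, donor luminescence from SRD5A2-NanoLuc in transfected HEK293T flags artifacts. Test chemical (10 nM - 29.9 uM) is present five hours, tracer the last two; mock-tracer wells run plate-matched; data fitted bidirectionally against DMSO.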
# [3] = CCTE_Deisenroth_5AR_NBTE_acceptor: CCTE's 5alpha-reductase NanoBRET Target Engagement Assay - Autofluorescence Screen, Deisenroth Lab (AID 2284321); conditions: actives raise or lower the signal;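 note: compound fluorescence in the acceptor channel under 460 nm excitation flags autofluorescence artifacts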
# In short: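 Acceptor-channel fluorescence flags artifacts, with excitation fixed at 460 nm. Nominal 100 uM chemical samples were read in triplicate runs, and signal changes were fitted in both directions relative to DMSO.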
# [4] = system: SRD5A2 (gene 6716); test: CCTE_Deisenroth_5AR_NBTE_ratio: CCTE's 5alpha-reductase NanoBRET Target Engagement Assay - Ratio, Deisenroth Lab (AID 2284322); conditions: actives raise or lower the signal
# In short: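 HEK293T transiently expressing SRD5A2-NanoLuc; cells exposed to chemical (8-point, 10 nM - 29.9 uM) for 5 h total, testosterone tracer added for final 2 h. NanoBRET acceptor/donor ratio (650/460 nm), bidirectional fit vs DMSO.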
# [5] = biological target: mouse Estrogen Receptor alpha (Era), Esr1 (gene 13982) (UniProt P19785); test: NVS_NR_mERa: NovaScreen (NVS) Nuclear Receptor Binding Assay for mouse Estrogen Receptor alpha (Era) (AID 2283378; active = hit-call score of the fitted dose curve at least 0.9, where 1 is the maximum;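 note: hit means loss of bound radioligand signal relative to DMSO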)
# Chain of mouse Estrogen Receptor alpha (Era), Esr1 (gene 13982) (P19785 whole entry, looked up): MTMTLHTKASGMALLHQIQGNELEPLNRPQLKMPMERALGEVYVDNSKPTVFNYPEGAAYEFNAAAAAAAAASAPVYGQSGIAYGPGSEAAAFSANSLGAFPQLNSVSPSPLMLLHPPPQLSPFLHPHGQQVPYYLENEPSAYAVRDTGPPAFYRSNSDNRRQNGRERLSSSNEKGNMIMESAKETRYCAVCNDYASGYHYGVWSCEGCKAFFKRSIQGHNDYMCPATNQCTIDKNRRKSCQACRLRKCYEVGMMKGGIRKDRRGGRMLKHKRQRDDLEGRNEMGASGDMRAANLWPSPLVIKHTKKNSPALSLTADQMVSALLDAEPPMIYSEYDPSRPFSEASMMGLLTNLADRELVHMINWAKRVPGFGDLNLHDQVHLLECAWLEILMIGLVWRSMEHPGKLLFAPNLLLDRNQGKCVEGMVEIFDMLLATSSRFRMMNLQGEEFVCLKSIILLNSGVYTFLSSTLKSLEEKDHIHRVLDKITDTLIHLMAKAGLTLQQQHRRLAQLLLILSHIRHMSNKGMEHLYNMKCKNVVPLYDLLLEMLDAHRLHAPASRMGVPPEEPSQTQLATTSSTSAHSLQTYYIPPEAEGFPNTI
# In short: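 Filter radiodetection of radioligand displacement from extracted receptor protein, measured 18 h post-dose. Single 25 uM concentration in duplicate initially, with concentration-series follow-up. Binding loss fitted relative to DMSO.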
# [6] = biological target: Estrogen receptor (Homo sapiens) (UniProt P03372); test: OT_ER_ERaERa_1440: Odyssey Thera (OT) 24-hour HEK293T Protein-Complementation Assay for Estrogen Receptor-alpha/-alpha Homodimer (AID 2283349; active = hit-call score of the fitted dose curve at least 0.9, where 1 is the maximum;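 note: hits raise fluorescence above DMSO for agonists and antagonists alike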)
# Chain of Estrogen receptor (Homo sapiens) (P03372 whole entry, looked up, the tested form may be a part): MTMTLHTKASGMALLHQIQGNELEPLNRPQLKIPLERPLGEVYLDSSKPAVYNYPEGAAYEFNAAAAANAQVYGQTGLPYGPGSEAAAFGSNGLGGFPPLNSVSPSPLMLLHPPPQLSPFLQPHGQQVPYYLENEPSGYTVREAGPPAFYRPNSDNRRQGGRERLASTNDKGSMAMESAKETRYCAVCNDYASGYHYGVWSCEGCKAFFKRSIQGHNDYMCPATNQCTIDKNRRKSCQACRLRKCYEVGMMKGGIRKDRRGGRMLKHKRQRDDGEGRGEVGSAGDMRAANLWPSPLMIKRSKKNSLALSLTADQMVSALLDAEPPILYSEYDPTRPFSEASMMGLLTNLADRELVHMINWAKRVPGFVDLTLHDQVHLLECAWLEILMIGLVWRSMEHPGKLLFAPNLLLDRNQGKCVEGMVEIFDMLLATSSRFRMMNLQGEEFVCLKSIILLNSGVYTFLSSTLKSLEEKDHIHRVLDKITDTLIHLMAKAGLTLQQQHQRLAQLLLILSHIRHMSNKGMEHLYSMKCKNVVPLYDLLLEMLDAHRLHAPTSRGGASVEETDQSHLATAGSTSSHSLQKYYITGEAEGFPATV
# In short: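 Protein-fragment complementation between two human ERα ligand-binding domains (aa 310-547) in stably transfected HEK293T cells was monitored after 24 h treatment, using fluorescence intensity relative to vehicle controls.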
# [7] = biological target: Estrogen receptor (Homo sapiens) (UniProt P03372); test: OT_ER_ERaERa_0480: Odyssey Thera (OT) 8-hour HEK293T Protein-Complementation Assay for Estrogen Receptor-alpha/-alpha Homodimer (AID 2283351; active = hit-call score of the fitted dose curve at least 0.9, where 1 is the maximum;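 note: rise in fluorescence from reassembled reporter fragments on ERα LBD homodimer in nucleus or whole cell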)
# In short: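 HEK293T, stable ERα LBD (aa 310-547) PCA homodimer; 8 h compound exposure; fluorescence intensity, laser scanning cytometer; positive fitting direction, DMSO baseline.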
# [8] = biological target: Estrogen receptor (Homo sapiens) (UniProt P03372); test: OT_ERa_GFPERaERE_0480: Odyssey Thera (OT) 8-hour HeLa Transcription Induction Assay for Estrogen Receptor (AID 2283381)
# In short: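 Fluorescent reporter signal, imaged by microscopy and scored with image-analysis algorithms, was taken 8 h after chemical dosing of HeLa cells; activity was fitted upward relative to DMSO.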
# [9] = biological target: Estrogen receptor (Homo sapiens) (UniProt P03372); test: OT_ERa_GFPERaERE_0120: Odyssey Thera (OT) 2-hour HeLa Transcription Induction Assay for Estrogen Receptor (AID 2283382; active = hit-call score of the fitted dose curve at least 0.9, where 1 is the maximum)
# In short: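 HeLa, 384-well, 2 h chemical exposure; GFP reporter induction (ERE), fluorescence microscopy; high content image analysis; positive fitting direction vs DMSO.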
# [10] = biological target: human Peripheral-type Benzodiazepine Receptor (PBR), TSPO (gene 706) (UniProt P30536); test: NVS_MP_hPBR: NovaScreen (NVS) Membrane Protein Assay for human Peripheral-type Benzodiazepine Receptor (PBR) (AID 2283331; active = hit-call score of the fitted dose curve at least 0.9, where 1 is the maximum;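 note: hits reduce radioligand binding relative to DMSO baseline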)
# Chain of human Peripheral-type Benzodiazepine Receptor (PBR), TSPO (gene 706) (P30536 whole entry, looked up): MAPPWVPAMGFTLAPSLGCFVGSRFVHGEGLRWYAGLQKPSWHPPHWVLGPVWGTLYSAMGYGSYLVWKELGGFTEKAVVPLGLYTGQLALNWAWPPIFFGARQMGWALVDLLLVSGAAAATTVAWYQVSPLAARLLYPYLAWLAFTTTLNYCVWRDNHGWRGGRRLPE
# In short: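 Scintillation counts of filter-bound radioligand served as read-out after 1 h chemical dosing of human colonic membrane preparations. Activity was scored as signal loss against DMSO; initial duplicates at 25 uM, confirmatory concentration series afterward.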
# [11] = biological target: rat Peripheral-type Benzodiazepine Receptor (PBR), Tspo (gene 24230) (UniProt P16257); test: NVS_MP_rPBR: NovaScreen (NVS) Membrane Protein Assay for rat Peripheral-type Benzodiazepine Receptor (PBR) (AID 2283335; active = hit-call score of the fitted dose curve at least 0.9, where 1 is the maximum)
# Chain of rat Peripheral-type Benzodiazepine Receptor (PBR), Tspo (gene 24230) (P16257 whole entry, looked up): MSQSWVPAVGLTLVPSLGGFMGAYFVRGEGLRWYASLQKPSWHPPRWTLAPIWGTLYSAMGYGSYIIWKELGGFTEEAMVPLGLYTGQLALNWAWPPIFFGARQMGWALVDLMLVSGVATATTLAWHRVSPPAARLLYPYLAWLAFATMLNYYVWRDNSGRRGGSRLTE
# In short: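 Rat kidney membranes; radioligand binding with displacement, filter-based scintillation counting, 1 h incubation. Primary screen in duplicate at 25 uM, actives followed in concentration series; loss of binding vs DMSO.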
# [12] = biological target: human Norepinephrine Transporter (NET), SLC6A2 (gene 6530) (UniProt P23975); test: NVS_TR_hNET: NovaScreen (NVS) Transporter Assay for human Norepinephrine Transporter (NET) (AID 2283377; active = hit-call score of the fitted dose curve at least 0.9, where 1 is the maximum;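 note: cell-free membrane protein extracted from CHO cells expressing human NET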;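 for AC50: displacement of radioligand from human NET seen as loss of scintillation signal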)
# Chain of human Norepinephrine Transporter (NET), SLC6A2 (gene 6530) (P23975 whole entry, looked up): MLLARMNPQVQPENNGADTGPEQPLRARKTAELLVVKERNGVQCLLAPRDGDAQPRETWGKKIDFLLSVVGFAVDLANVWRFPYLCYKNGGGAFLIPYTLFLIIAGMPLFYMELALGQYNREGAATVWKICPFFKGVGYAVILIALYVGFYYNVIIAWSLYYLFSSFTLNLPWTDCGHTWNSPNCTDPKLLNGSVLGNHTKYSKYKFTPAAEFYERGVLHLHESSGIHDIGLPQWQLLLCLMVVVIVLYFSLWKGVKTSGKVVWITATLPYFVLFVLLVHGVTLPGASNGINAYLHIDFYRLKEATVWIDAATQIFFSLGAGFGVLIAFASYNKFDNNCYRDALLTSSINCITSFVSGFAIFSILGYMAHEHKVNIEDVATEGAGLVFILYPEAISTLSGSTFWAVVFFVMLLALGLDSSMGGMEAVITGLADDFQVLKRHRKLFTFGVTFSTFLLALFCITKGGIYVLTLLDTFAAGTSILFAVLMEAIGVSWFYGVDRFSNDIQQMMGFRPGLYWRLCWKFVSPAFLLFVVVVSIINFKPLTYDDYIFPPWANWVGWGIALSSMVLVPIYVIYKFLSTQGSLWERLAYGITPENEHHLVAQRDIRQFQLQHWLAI
# In short: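 Scintillation counts of filter-retained radioligand served as the readout, taken 1 h post-dosing in a cell-free CHO-derived system. Test chemicals ran first at 25 uM in duplicate; confirmed hits were retested across concentrations.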
# [13] = CCTE_Padilla_ZF_Score.General: CCTE's 144 Hour Post-fertilization zebrafish Assay Score for General Malformation, Padilla Lab (AID 2284411)
# In short: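 Wild-type zebrafish embryos were plated singly at 6-8 hpf in 10% Hanks' and exposed in sealed wells at 26C until rinsed on 5 dpf. At 6 dpf two blinded assessors scored mortality, hatching and malformations by stereomicroscopy; gain-of-signal versus DMSO.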
# [14] = biological target: bovine Estrogen Receptor (ER), ESR1 (gene 407238) (UniProt P49884); test: NVS_NR_bER: NovaScreen (NVS) Nuclear Receptor Binding Assay for bovine Estrogen Receptor (ER) (AID 2283345; active = hit-call score of the fitted dose curve at least 0.9, where 1 is the maximum;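 note: actives lower the bound radioligand count which means they displace the ER ligand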)
# Chain of bovine Estrogen Receptor (ER), ESR1 (gene 407238) (P49884 whole entry, looked up): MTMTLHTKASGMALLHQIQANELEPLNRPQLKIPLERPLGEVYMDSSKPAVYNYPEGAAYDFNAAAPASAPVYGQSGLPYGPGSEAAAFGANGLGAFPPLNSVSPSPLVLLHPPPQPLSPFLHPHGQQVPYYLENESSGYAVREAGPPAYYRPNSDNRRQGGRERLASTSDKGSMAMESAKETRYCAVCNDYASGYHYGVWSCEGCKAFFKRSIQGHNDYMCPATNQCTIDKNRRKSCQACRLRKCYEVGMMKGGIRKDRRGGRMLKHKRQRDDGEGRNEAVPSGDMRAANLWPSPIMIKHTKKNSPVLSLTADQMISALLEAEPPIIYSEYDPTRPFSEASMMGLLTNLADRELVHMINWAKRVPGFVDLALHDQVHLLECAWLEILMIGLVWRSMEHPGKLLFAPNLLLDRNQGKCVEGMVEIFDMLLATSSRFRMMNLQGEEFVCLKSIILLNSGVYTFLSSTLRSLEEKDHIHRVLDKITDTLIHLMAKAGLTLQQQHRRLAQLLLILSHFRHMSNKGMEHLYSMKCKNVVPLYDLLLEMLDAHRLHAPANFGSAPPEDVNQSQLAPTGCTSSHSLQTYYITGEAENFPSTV
# In short: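 Bovine uterine membranes; tritiated or iodinated radioligand; competitive displacement; 18 h; scintillation read; DMSO negative control; 25 uM duplicates, then concentration series for actives.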
# [15] = read-out: Monokine induced gamma interferon (MIG), CXCL9 (gene 4283); test: BSK_KF3CT_MIG: BioMAP Diversity Plus: KF3CT Assay for Monokine induced gamma interferon (MIG) Biomarker Activity (AID 2284248); conditions: primary human keratinocytes with fibroblasts
# In short: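 Parallel cultures were stained with SRB (560 nm) to check cytotoxicity. MIG was quantified by ELISA in a primary human skin keratinocyte/fibroblast co-culture 24 h post-dosing, with gain of signal fitted relative to DMSO.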
# [16] = read-out: Collagen I, COL1A1 (gene 1277); test: BSK_hDFCGF_CollagenI: BioMAP Diversity Plus: hDFCGF Assay for Collagen I Biomarker Activity (AID 2284250); conditions: primary human foreskin fibroblasts
# In short: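 Human skin primary fibroblasts dosed with test chemical, harvested at 24 h, Collagen I quantified by ELISA; parallel SRB staining (0.1% SRB after 10% TCA fixation, 560 nm) tracked cytotoxicity.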
# [17] = read-out: Plasminogen activator inhibitor-1 (PAI1), SERPINE1 (gene 5054); test: BSK_KF3CT_PAI1: BioMAP Diversity Plus: KF3CT Assay for Plasminogen activator inhibitor-1 (PAI1) Biomarker Activity (AID 2284252); conditions: primary human keratinocytes with fibroblasts
# In short: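 ELISA read-out of PAI-1 taken 24 h after chemical treatment of a human skin primary co-culture of keratinocytes and foreskin fibroblasts. Increases over DMSO-treated wells defined activity.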
# [18] = read-out: Interleukin-8 (IL8), CXCL8 (gene 3576); test: BSK_KF3CT_IL8: BioMAP Diversity Plus: KF3CT Assay for Interleukin-8 (IL8) Biomarker Activity (AID 2284254); conditions: primary human keratinocytes with fibroblasts
# In short: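 IL-8 by ELISA in primary human skin co-culture (keratinocytes plus fibroblasts) 24 h post-dose, DMSO as baseline. Cytotoxicity assessed in parallel by sulforhodamine B total-protein staining.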
# [19] = read-out: Intercellular Adhesion Molecule 1 (ICAM1), ICAM1 (gene 3383); test: BSK_BE3C_ICAM1: BioMAP Diversity Plus: BE3C Assay for Intercellular Adhesion Molecule 1 (ICAM1) Biomarker Activity (AID 2284278); conditions: primary human bronchial epithelial cells;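 note: cell-surface ICAM-1 protein level quantified by ELISA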
# In short: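 Human primary bronchial epithelial cultures; compound added; 24 h incubation; cell-surface ICAM-1 measured by ELISA; signal increase fitted relative to DMSO negative control.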
# [20] = read-out: Monocyte Chemoattractant Protein-1 (MCP1), CCL2 (gene 6347); test: BSK_hDFCGF_MCP1: BioMAP Diversity Plus: hDFCGF Assay for Monocyte Chemoattractant Protein-1 (MCP1) Biomarker Activity (AID 2284285); conditions: primary human foreskin fibroblasts
# In short: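 Human foreskin fibroblasts (hDFCGF system) were exposed to compound and secreted MCP-1 was measured by ELISA after 24 hours. Activity was fitted relative to DMSO. Cytotoxicity was checked by SRB total-protein staining in parallel cultures.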
smiles,measurement,setting,value
CC(=O)CCc1ccccc1,outcome,[1],inactive
CC1=NN(c2cc(Cl)c(S(=O)(=O)O)cc2Cl)C(=O)C1N=Nc1ccc(S(=O)(=O)O)cc1 (configuration not stated),outcome,[2],inactive
same,outcome,[3],inactive
same,AC50,[4],10 µM (active)
C=CC(C)(CCC=C(C)C)OC(=O)c1ccccc1 (configuration not stated),outcome,[5],inactive
CCCCCCC1CCC(=O)O1 (configuration not stated),outcome,[6],inactive
same,outcome,[7],inactive
same,outcome,[8],inactive
same,outcome,[9],inactive
CN(C)c1ccc(C(c2ccccc2)c2ccc(N(C)C)cc2)cc1,AC50,[10],2.78 µM (active)
same,AC50,[11],25 µM (active)
same,AC50,[12],31.7 µM (active)
same,AC50,[13],22.3 µM (active)
Cc1cccnc1,outcome,[13],inactive
CCCOCCC,outcome,[1],inactive
Cc1ccccc1S(N)(=O)=O,outcome,[1],inactive
Cc1cc(-n2nc3ccc(Cl)cc3n2)c(O)c(C(C)(C)C)c1,outcome,[13],inactive
CC1(C)S[C@@H]2[C@H](NC(=O)[C@H](N)c3ccccc3)C(=O)N2[C@H]1C(=O)O,AC50,[1],12.5 µM (active)
Cc1cc2nc3c(=O)[nH]c(=O)nc-3n(C[C@H](O)[C@H](O)[C@H](O)CO)c2cc1C,outcome,[14],inactive
same,outcome,[5],inactive
same,outcome,[2],inactive
same,outcome,[3],inactive
same,AC50,[4],27.1 µM (active)
CCOC(=O)c1ccccc1,outcome,[6],inactive
same,outcome,[7],inactive
same,outcome,[8],inactive
same,outcome,[9],inactive
CN(C)Cc1cc(C(C)(C)C)c(O)c(C(C)(C)C)c1,outcome,[15],inactive
same,outcome,[16],inactive
same,outcome,[17],inactive
same,outcome,[18],inactive
same,outcome,[19],inactive
same,outcome,[20],inactive
O=C(O)/C=C\C(=O)O,outcome,[2],inactive
same,outcome,[3],inactive
same,outcome,[4],inactive
O=C1NC(=O)[C@@H]2CC=CC[C@H]12,outcome,[12],inactive
CC[N+](CC)(CC(=O)Nc1c(C)cccc1C)Cc1ccccc1 (tested in a mixture with another compound),AC50,[10],4.38 µM (active)
same,AC50,[11],3.68 µM (active)
same,outcome,[15],inactive
same,outcome,[16],inactive
same,outcome,[17],inactive
same,outcome,[18],inactive
same,outcome,[19],inactive
same,outcome,[20],inactive
C=C1CC[C@H]2C[C@@H]1C2(C)C,outcome,[6],inactive
same,outcome,[7],inactive
same,outcome,[8],inactive
same,outcome,[9],inactive
CCCCCCCCCC/C=C/C1CC(=O)OC1=O (configuration not stated),outcome,[14],inactive
CCC(C)=NO,outcome,[12],inactive
COC(OC)C(C)c1ccccc1 (configuration not stated),outcome,[14],inactive
same,outcome,[5],inactive
Cc1cc(O)cc(C)c1Cl,AC50,[10],8.12 µM (active)
CCCCCC[C@@H](O)C/C=C\CCCCCCCC(=O)O,outcome,[2],inactive
same,outcome,[3],inactive
same,outcome,[4],inactive
Oc1ccc(Oc2ccccc2)cc1,AC50,[14],11 µM (active)
same,AC50,[5],8.86 µM (active)
CC[N+](CC)(CC(=O)Nc1c(C)cccc1C)Cc1ccccc1,outcome,[11],inactive
O=C(C(=O)c1ccccc1)c1ccccc1,AC50,[10],9.56 µM (active)
same,AC50,[11],1.86 µM (active)
CN(C)CCC(c1ccc(Cl)cc1)c1ccccn1 (configuration not stated),AC50,[12],7.29 µM (active)
same,outcome,[13],inactive
O=C(O)c1ccccc1C(=O)O,outcome,[6],inactive
same,outcome,[7],inactive
same,outcome,[8],inactive
same,outcome,[9],inactive
COc1ccc(C(=O)c2ccccc2O)c(O)c1,outcome,[15],inactive
same,outcome,[16],inactive
same,outcome,[17],inactive
same,outcome,[18],inactive
same,outcome,[19],inactive
same,outcome,[20],inactive
CCCCC(CC)COC(=O)C=Cc1ccc(OC)cc1 (configuration not stated),outcome,[15],inactive
same,AC50,[16],9.37 µM (active)
same,outcome,[16],inactive
same,outcome,[17],inactive
same,outcome,[18],inactive
same,outcome,[19],inactive
same,AC50,[20],8.08 µM (active)
same,outcome,[20],inactive

# From PubChem BioAssay (EPA / NIEHS)
